# Test results as given in the supplement of paper PMC11417369.
# ± gives the standard deviation of the averaged measurements. Over roughly 25,000 sequences, “ln(normalized median fluorescence intensity)” has its median near 10; the highest 2% begin near 12. For the sample, the highest values were picked, then their nearest neighbours and some sequences at random.
# Test system: PfAP2-G AP2 domain (GST-tagged)
# Experiment: gcPBM binding intensity (ln(normalized median fluorescence intensity)); higher = stronger DNA binding
# How it was run: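 An Agilent 4 × 180k array of primer-extended double-stranded 36-bp intergenic genomic probes, with negative controls, was incubated for 1 h with GST-tagged P. falciparum DNA-binding domains expressed in E. coli. Alexa488 anti-GST antibody detected bound protein, scanned at 488 nm. Binding intensity is the highest Masliner-normalised natural-log median intensity across replicate spots of either probe orientation.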
row,Sequence,gcPBM binding intensity (ln)
1,CATATGTAGGGAACAATATAATATGCTTTGAATATG [GTGCAC_negctrl_site524],10.2 ± 0.14
2,CTTTATATATAGTGTACACATTAAACAAATCTCAAT [CACACA_site5845],11.6 ± 1
3,TATTCATATTCCAAGTGTACACATAAATCCCTAATA [XGTACX_site4131],11.5 ± 0.9
4,TACACATGTTTAAAATGTACGTTTTATAACACACAC [XGTACX_site8229],11.3 ± 0.82
5,TAGTAGTTATCATTAACATGCAATAATATTATTTAA [TGCATGCA_site178],9.635 ± 0.035
6,TGATAACCAAAAAGGGGTACATACACAAAAAAATAC [XGTACX_site1254],11.7 ± 0.91
7,TTTATATACAAAAATGCACACGAAAAGTAATATATA [CACACA_site9387],10.28 ± 0.049
8,AATATATATATTTAAGTGCATAATATTGTAATATTA,9.91 ± 0.028
9,ACCTTTATTGTATGAACACACATAAGCTGATACATC [CACACA_site4028],10.2 ± 0.11
10,TCATCATGTATGTACACACATACATATATTATGTAC [CACACA_site1386],11.7 ± 0.8
11,TGTTCCGAAGGTTGTACACACATAGAAATATACATA [CACACA_site3874],11.6 ± 0.74
12,TTTTTTTTAAAACTATGTACGTAAAAATTGTAGTTT [XGTACX_site2302],11.7 ± 0.91
13,GCATTCATTTTTAATACACACAAAAAAAAAATAAAA [CACACA_site2408],10.2 ± 0.42
14,GCTTCTTAATATCATACACACATAGATATATTTATA [CACACA_site5676],9.925 ± 0.078
15,TTCTTACATGAGTGTACACACTTTTTTTCAGAAAAT [CACACA_site4215],11.7 ± 1
16,ATAATATAATAAACGTGTACACAATTAAATTATTAT [XGTACX_site3491],11.8 ± 0.76
17,ATAGGCAAAAAGTGTACACATTCATTTATATAAATA [CACACA_site4480],11.7 ± 0.79
18,TCAAAGGAATTTTTATGTACATATAAACTTTATTCT [XGTACX_site3432],11.2 ± 0.76
19,ATTTCATTTTATAAGTGTACAATAAAAAAAAAAAAA [XGTACX_site8677],11.3 ± 1
20,CCAAAAAATATATGTAGTACTACATTATTAAATATG [XGTACX_site5128],11.6 ± 0.83
21,TTACATGTACAAAAGTTGCACTTCATACACTTTTAT,11.1 ± 0.61
22,CCTCCCATTTTTACACGTACACATTTAAAATAGACT [XGTACX_site5640],11.7 ± 1.1
23,AAAAAAAAAAAAAAAGGTACACAAATACGTCCTGCA [XGTACX_site3354],11.5 ± 0.74
24,AAAAATAGTATAAGTAGTACAACTGAAAAGTTATGT [XGTACX_site7488],11.6 ± 0.86
25,AGGACTAATATTTGAACACACATATAACATATACAT [CACACA_site7803],9.95 ± 0.085
26,TATATATATATATATACACACATTTTTAATGATAAA [CACACA_site2695],10.1 ± 0.37
27,TTTACACGTACGTGTACACACAAAAATATGTTTTTA [CACACA_site995],11.6 ± 0.89
28,ATATTTATATATATATGTACATATGTGTGTTTTTAT [XGTACX_site3956],10.9 ± 0.51
